Shown are actives, neighbours in structure and some others; about 6.9% of the full set was active somewhere.
IL1B secr inh: qHTS for Inhibitors of Inflammasome Signaling: IL-1-beta AlphaLISA Primary Screen; 360,000 compounds, 4.7% hits; THP-1 LPS/ATP IL-1B secretion, AlphaLISA, 16 h; stronger effect = lower value; AID 743279, 2014; activity change, % at 57.5 µM; in the data active = activity change below about -50%; inconclusive = mostly about -30% to -49%; note: % is set by controls: 0 for no effect and ±100 for the full control effect
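THP-1 cells pretreated 1 hr with compounds (up to 57.5 uM final), then stimulated with LPS (250 ng/mL final) plus ATP (1.25 mM final); secreted IL-1B measured by AlphaLISA after 16 hr, decreased signal indicating inhibition.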
SW480 rereplic: A quantitative high throughput screen for small molecules that induce DNA re-replication in SW480 colon adenocarcinoma cells; SW480 DNA re-replication, Hoechst DNA content imaging, 48 h; Potency, µM (titrated, usually from 46.1 µM), without a hit: at the highest dose re-replication activation, usual class: activators; 340,000 compounds, 1.8% hits; note: potency is the fitted concentration of half-maximal effect; % of control where 0% means no effect; nearly all actives have a fitted effect of over 55% in size
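250 cells/well; 23 nL cpd via pin tool; 48 hr, 37 C, 5% CO2; Hoechst 40 min; imager read of total nuclear intensity, ex 405/em 500-530 nm.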
Vif-A3F inh: qHTS for Inhibitors of Vif-A3F Interactions: qHTS; Potency, µM (top dose mostly 46.1 µM), for inactives: top-dose activity, negative = active; AID 602313, 2012; HeLa A3F-eYFP + Vif (tagged APOBEC3F with the HIV-1 protein that degrades it), YFP fluorescence increase; 390,000 compounds, 0.2% hits; note: potency is the fitted concentration of half-maximal effect; % of control where 0% means no effect; nearly all actives have a fitted effect of over 65% in size
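HeLa cells stably expressing A3F-eYFP plus Vif, plated and incubated overnight at 37 deg C, then exposed to compounds overnight at 37 deg C. Blocked degradation read as raised yellow fluorescence (Ex 488/Em 500-530).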
MCF10A rerep: A quantitative high throughput screen for small molecules that induce DNA re-replication in MCF 10a normal breast cells. MCF 10A DNA re-replication, Hoechst nuclear intensity, 48 h. Potency, µM (top dose mostly 46.1 µM), for the others: top-dose activity, positive = re-replication, actives largely listed as activators. 350,000 compounds, 2.9% hits. AID 624296, 2012; note: potency is the fitted concentration of half-maximal effect; % of control where 0% means no effect; nearly all actives have a fitted effect of over 50% in size
Giardia kill: Small Molecules that selectively kill Giardia lamblia: qHTS; activity change, % at 7.66 µM, hits read low; 340,000 compounds, 0.15% hits; Giardia lamblia trophozoite viability; in the data active = activity change below about -80%; inconclusive = between about -30% and that limit;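 note: parasites exposed to compound for two days anaerobically before the ATP read; % is set by controls: 0 for no effect and ±100 for the full control effect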
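Killing of trophozoites was scored by loss of ATP luminescence after a 48 hrs anaerobic exposure to compounds at 37 deg C, using 100 cells per well.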
Vif-APOBEC3G blk: qHTS for Inhibitors of Vif-A3G Interactions: qHTS; Potency, µM (titrated, usually from 46.1 µM), for the others: top-dose activity, negative = active, hits mostly inhibitors; HeLa A3G-eYFP + Vif (tagged APOBEC3G with the HIV-1 protein that degrades it), YFP fluorescence, overnight; 410,000 compounds, 0.076% hits; DNA dC->dU-editing enzyme APOBEC-3G (Homo sapiens), Q9HC16; note: potency is the fitted concentration of half-maximal effect; % is set by controls: 0 for no effect and ±100 for the full control effect; nearly all actives have a fitted effect of over 60% in size
Target sequence (Q9HC16 whole entry, looked up): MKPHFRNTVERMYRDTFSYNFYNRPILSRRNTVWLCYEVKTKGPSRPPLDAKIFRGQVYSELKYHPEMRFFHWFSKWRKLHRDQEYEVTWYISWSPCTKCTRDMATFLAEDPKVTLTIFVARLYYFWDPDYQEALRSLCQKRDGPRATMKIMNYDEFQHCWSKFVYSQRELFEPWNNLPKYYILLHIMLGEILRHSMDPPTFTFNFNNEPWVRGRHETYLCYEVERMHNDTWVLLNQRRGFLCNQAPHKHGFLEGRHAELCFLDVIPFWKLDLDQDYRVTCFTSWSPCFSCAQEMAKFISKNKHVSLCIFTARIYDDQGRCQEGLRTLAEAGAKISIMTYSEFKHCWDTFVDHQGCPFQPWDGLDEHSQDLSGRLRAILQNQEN
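Read-out is eYFP fluorescence (Ex 488/Em 500-530) from Vif-expressing HeLa A3G-eYFP cells; more signal means A3G escaped Vif-mediated degradation. Cells plated overnight, compound pinned in, incubated overnight at 37 deg C.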
Starred values were filed as active, the others as inactive; ? = inconclusive; · = not tested or not shown; [ ] = dose if it differs, or a comment. Unless noted, calls come from the whole dose curve; as a rule, active = well fitted curve in the direction sought with a large enough effect; inconclusive = small, poorly fitted or top-dose-only effect, or another doubt; inactive = no such curve, though single readings can be large; an effect the other way counts as inactive or inconclusive.

SMILES	IL1B secr inh	SW480 rereplic	Vif-A3F inh	MCF10A rerep	Giardia kill	Vif-APOBEC3G blk
COc1ccc(NC(=O)Cn2c(=O)n(Cc3ccccc3Cl)c(=O)c3cc(OC)c(OC)cc32)cc1OC	·	·	-6.2%	·	·	1.4%
Cc1ccc(C(=O)NN2C(=O)/C(=C/c3cn(C)c4ccccc34)SC2=S)cc1	7.8	1.8%	?	3.9%	?	-12.0%
CCc1ccc(/C=C2/SC(N3CCOCC3)=NC2=O)cc1	-50.3*	-38.1%	-1.6%	-1.6%	4.5	-3.9%
CCOC(=O)C1CCN(c2ncnc3nc[nH]c23)CC1	-55.5*	-9.8%	-6.8%	-7.5%	13.5	-1.6%
O=C(CCCn1c(=O)c2cccn2c2cccnc21)NCc1ccccc1Br	·	·	-3.2%	·	·	-5.3%
COC(=O)c1cnc(N2CCN(c3ccc(OC)cc3)CC2)c2ccccc12	·	·	0.7%	·	·	8.1%
Cc1nc(-c2ccc(Cl)cc2)oc1COC(C)(C)C(=O)O	·	-5.0%	·	-0.4%	·	·
COc1ccc(-c2noc(C3CCCN(C(=O)c4cccc(F)c4)C3)n2)cc1 (centres undefined)	-69.2*	2.3%	13.6%	-1.1%	-21.8	1.9%
Cn1cc([N+](=O)[O-])c(C(=O)Nc2sc3c(c2C#N)CCC3)n1	-92.8*	?	-2.7%	3.66µM*	?	?
C[C@H]1CN([C@@H](C)CO)C(=O)Cc2cc(NC(=O)Nc3ccccc3)ccc2O[C@H]1CN(C)Cc1ccccc1	-71.7*	-5.1%	2.2%	?	-15.1	?
COc1ccc(-c2cc(C(=O)c3c(N)n(C)c(=O)n(C)c3=O)c3ccccc3n2)cc1	-2.1	29.2%	-5.0%	2.9%	?	-9.4%
COc1ccc(-n2nc([N+](=O)[O-])c(=NC3CCN(Cc4ccccc4)CC3)n2O)cc1	-4.9	?	-19.7%	9.2%	-81.8*	-0.9%
COc1ccc(S(=O)(=O)Cc2ccc(C(=O)N3CCN(c4cccc(C)c4)C(C)C3)o2)cc1 (centres undefined)	10.5	14.6µM*	-0.6%	6.51µM*	-4.9	-17.2%
COc1cccc(C(=O)NCCSc2c(-c3ccc(F)cc3)[nH]c3ccccc23)c1OC	·	·	4.6%	·	·	6.5%
Cc1ccccc1CC(=O)NC1CCCCCC1	18.7	0.92µM*	-3.0%	8.0%	-6.4	2.9%
CC(=O)OCCCNc1cc(Sc2ccc(Cl)cc2)c2nonc2c1[N+](=O)[O-]	?	·	-13.7%	4.61µM*	18.2	-0.1%
Cc1ccc2nc(N/N=C/c3ccccc3F)nc(-c3ccccc3)c2c1	-52.6*	22.1%	-12.0%	?	28.4	-5.0%
CC1(C)O[C@@H]2C[C@H]3[C@H]4C[C@H](F)C5=CC(=O)C=C[C@@]5(C)[C@@H]4[C@H](O)C[C@]3(C)[C@]2(C(=O)CO)O1	·	-3.2%[20.6 µM]	·	-0.7%[20.6 µM]	·	·
CC(NNC(=S)N1CCN(c2ccccn2)CC1)c1nccc2ccccc12 (centres undefined)	-101.2*	?	-9.7%	?	-10.9	-14.9%
COc1ccccc1Cn1cc(C(=O)c2ccc(C)cc2)c(=O)c2cc(C)ccc21	·	·	0.0%	·	·	4.6%
CN(C)c1nc(SCCOC(=O)c2ccccc2)nc(N(C)C)n1	13.5	4.9%	2.8%	5.0%	7.5	-2.3%
COc1ccccc1-c1noc(-c2ccc(NCc3ccco3)c([N+](=O)[O-])c2)n1	·	·	?	·	·	-5.1%
Cc1nc(-c2ccccc2)sc1-c1nc(-c2ccncc2)ncc1S(=O)(=O)c1ccccc1	-53.6*	?	?	23.8%	-3.5	2.3%
COc1ccc2c(c1)CC/C(=C\c1ccc(C)o1)C2=O	0.0	-0.8%	2.4%	15.3%	-19.4	0.1%
Cc1cc(C)c2nc(N3CCCC(C(=O)NCc4cccc(Cl)c4)C3)sc2c1 (centres undefined)	·	·	-1.9%	·	·	1.0%
SMILES	IL1B secr inh	SW480 rereplic	Vif-A3F inh	MCF10A rerep	Giardia kill	Vif-APOBEC3G blk
NNC(=O)c1[nH]c2ccccc2c1-c1ccccc1	23.6	9.2µM*	-13.4%	?	-3.4	?
CC1Cc2cc(S(=O)(=O)CCC(=O)Nc3ccc(F)cc3)ccc2N1C(=O)C1CC1 (centres undefined)	·	·	1.6%	·	·	-0.4%
Cc1ccc(S(=O)(=O)Cc2ccc(C(=O)N3CCN(c4cccc(C)c4C)CC3)o2)cc1	65.6	2.59µM*	-7.7%	?	-20.7	-20.7%
Oc1ccc(Br)cc1C1C=C(c2ccc3c(c2)OCO3)NC(c2ccc(Br)cc2)N1 (centres undefined)	·	·	·	·	5.2	-26.0%
O=C(NCCc1nc2ccccc2n1CCOc1cccc2ccccc12)C1CCCCC1	·	·	·	·	0.2	-0.2%
c1ccc2c(N3CCOCC3)nc(N3CCOCC3)nc2c1	-3.1	-18.1%	-1.6%	-17.0%	1.1	2.4%
Cc1cc(C(=O)CCl)c(C)n1-c1ccon1	-95.0*	11.6µM*	21.6%	?	27.4	-14.5%
O=C(CCCCl)Oc1ccc2cc(-c3ccc4ccccc4n3)c(=O)oc2c1	38.9	2.06µM*	?	6.51µM*	-10.9	-4.6%
COc1ccccc1CCNC(=O)Cc1ccc(NC(=O)N2CCSc3ncccc32)cc1	·	·	0.2%	·	·	-4.4%
Cc1c(C(=O)c2ccccc2)c2ccccn2c1CCc1ccccn1	-74.5*	-0.7%	2.9%	14.8%	-1.7	-13.5%
CC(=O)Nc1ccc(OCC(O)Cn2c3ccccc3c3ccccc32)cc1 (centres undefined)	-20.7	9.8%	?	17.7%	11.6	-13.1%
O=C1NC(=S)SC1=Cc1ccc(Cl)cc1	-26.4	?	-16.7%	9.2µM*	0.5	1.7%
Cc1ccc(C)c(N(C)S(=O)(=O)c2ccc3[nH]cc(C(=O)NC4CCCC4)c(=O)c3c2)c1	·	·	-1.3%	·	·	-1.9%
CCCCNC(=O)c1cc2c(-c3ccc(Cl)cc3)nn(C)c2s1	19.3	2.7%	-7.1%	?	14.9	-3.4%
COc1cccc(COCCN2CCN(S(=O)(=O)c3ccccc3)CCC2=O)c1	·	·	·	·	-6.4	1.5%
COc1ccc(Nc2nc(-c3c[nH]c4ccccc34)cs2)cc1	-78.2*	?	7.0%	16.4µM*	-3.4	-1.2%

Screening results as filed in PubChem.
